Records with an inconclusive call do not appear. Some compounds were tested as several samples or in several runs, with calls that do not always agree. A number with no mark means an inactive call. Activity calls are given as the source filed them. Calls follow the shape of the dose curve; as a rule, active = well fitted inhibition curve with a large enough effect; inconclusive = small, poorly fitted or top-dose-only effect; inactive = flat fitted curve, though single readings scatter.

This test can be described thus: Drug repurposing screens with cells derived from glioblastoma tumor samples (AID 1345199). Also: nearly all actives have a fitted effect of over 40% in size. To be noted: GBM patient neurospheres viability, ATP luminescence, 48 h. The procedure: CD133+ cells were isolated from GBM patient biopsies and cultured as neurospheres. Neurospheres from four patients were used to screen the NCATS pharmaceutical collection (NPC) library of approved drugs and bioactive compounds. […] The neurospheres were incubated with drugs for 48 hours in 1536-well format, then assayed with an ATP content cell viability assay. […] These hits were cherry picked to confirm activity in the four original GBM lines screened plus three other slower growing GMB lines (unable to yield enough cells for a full primary screen). Variable activities of the confirmed primary hits in the different GBM patient lines were observed. The patient line 206 responded to the greatest number of compounds and line 923 responded to the least amount of active compounds.

Where [1] appears, read: at 20 µM (top of the series), tumour line C.
Setting [2] is: at 21.2 µM (top of the series), tumour line B.
Where [3] appears, read: at 21.2 µM (top of the series), tumour line D.
Setting [4] is: at 45.9 µM (top of the series), tumour line B.
The mark [5] stands for this setting: at 45.9 µM (top of the series), tumour line D.
Where [6] appears, read: at 46.1 µM (top of the series), tumour line C.
Where [7] appears, read: at 46 µM (top of the series), tumour line A.
% is scaled to controls: 0 for no effect and ±100 for the full control effect; potency is read from the fitted curve at half-maximal effect.

Take `CN1C(C(=O)Nc2ccccn2)=C(O)c2sccc2S1(=O)=O`: the activity, negative = cell killing was 2.25% under setting [1], -11.7% under setting [2] and -11.3% under setting [3].

Take `COc1c(O)cc2c(c1O)[C@@H]1O[C@H](CO)[C@@H](O)[C@H](O)[C@H]1OC2=O`: the activity, negative = cell killing under setting [1] was -10.5%; the activity, negative = cell killing under setting [2] is -10.4%; the activity, negative = cell killing under setting [3] is -25.7%.

For the compound `Cc1nccn1CC1CCc2c(c3ccccc3n2C)C1=O` (stereo not given), the activity, negative = cell killing under setting [1] was -25.3%; the activity, negative = cell killing under setting [2] is -23.2%; the activity, negative = cell killing under setting [4] is -6.55%; the activity, negative = cell killing under setting [5] is -25.8%; the activity, negative = cell killing under setting [6] was -22.8%. Moreover, the Potency (tumour line A) was 11.2 µM (active).

As to `Cc1cccc(C)c1OCC(=O)N[C@@H](Cc1ccccc1)[C@@H](O)C[C@H](Cc1ccccc1)NC(=O)[C@H](C(C)C)N1CCCNC1=O`, the activity, negative = cell killing by setting is: under setting [4], -15.7%; under setting [5], -27.5%; under setting [6], -29%. Moreover, the Potency (tumour line A) is 10 µM (active).

`O=C(NCCO[N+](=O)[O-])c1cccnc1`: the activity, negative = cell killing was -0.47% under setting [4], -18.1% under setting [5] and -10.1% under setting [6].

For `O=C(NC(Cc1cc(=O)[nH]c2ccccc12)C(=O)O)c1ccc(Cl)cc1` (stereo not given), the activity, negative = cell killing is, setting by setting: under setting [4], -5.33%; under setting [5], 4.89%; under setting [7], -9.81%; under setting [6], -15.5%.

Turning to `NC(=O)Cc1cccc(C(=O)c2ccccc2)c1N`, the activity, negative = cell killing is, setting by setting: under setting [4], -10.2%; under setting [5], -28%; under setting [6], -24.8%.

For `O=P(O)(O)C(O)(Cn1ccnc1)P(=O)(O)O`, the activity, negative = cell killing by setting is: under setting [4], -3.43%; under setting [5], -0.668%; under setting [7], -16.2%; under setting [6], -7.84%.

As for `CCC1=C(C)CN(C(=O)NCCc2ccc(S(=O)(=O)NC(=O)NC3CCC(C)CC3)cc2)C1=O` (stereo not given), the activity, negative = cell killing under setting [4] was 4.42%; the activity, negative = cell killing under setting [5] was -28.4%; the activity, negative = cell killing under setting [6] is -8.33%.

Take `CCC(C)(Oc1ccc(C2(c3ccc(OC(C)(CC)C(=O)O)cc3)CCCCC2)cc1)C(=O)O` (stereo not given): the activity, negative = cell killing by setting is: under setting [4], -15.2%; under setting [5], -12.5%; under setting [7], -6.69%; under setting [6], -24.8%.

For `CCCCC(CC)COC(=O)C(C#N)=C(c1ccccc1)c1ccccc1` (stereo not given), the activity, negative = cell killing under setting [6] was -18.1%. Also, the Potency (tumour line A) is 7.08 µM (active) and the Potency (tumour line D) was 10 µM (active).

Source of the values: PubChem BioAssay (NCATS).
